Screen size: about 6,200 compounds; about 2,900 (47%) were called active. The set was probably picked from earlier hits. Some of the results follow. A number with no mark means an inactive call. Cut-off read from the data, not from the text of the source: active = inhibition above about 50%; inactive = the rest.

In PubChem BioAssay AID1259343 (VanderVen Lab, College of Veterinary Medicine, Cornell …, 2017) one finds inhibition data, which are given here for 31 compounds.

This assay in a line: Mycobacterium tuberculosis growth inhibition, primary screen (AID 1259343). Conditions: inhibition: at 10 µM, hits give high values; outcome: 10 uM.
The term inhibition denotes the change of the read-out against control, counted positive when it falls. Consider `C#CCN(CC=C)Cc1nc(-c2ccc(OCC)cc2)oc1C`, for which the inhibition was -15.4%.
Consider `CCCCN(CCCC)c1nc(OC)nc(-n2nnc(C(C)=O)c2C)n1`, for which the inhibition was 15%.
Consider `CCCOC1CCCN(Cc2nc(-c3cccc(Cl)c3)no2)C1` (stereo unspecified), for which the inhibition was 68.8% (active).
Regarding `COCCOc1nc(-c2ccc(C(F)(F)F)cc2)n(-c2ccc(NC(=O)C(Cl)c3ccccc3)cc2)n1` (stereo unspecified), the inhibition was 19.5%.
`O=C(NCCc1ccc(Cl)cc1)N1CCN(c2ccccc2)CC1`: the inhibition is 13.3%.
As for `Cc1csc(NC(=O)c2ccnc(N(C)C)c2)n1`, the figure is -4.65%.
As for `c1ccc(-c2nc3c(ccc4ccccc43)[nH]2)nc1`, the figure is 96.1% (active).
`CCOC(=O)C1(Cc2ccc(Cl)cc2)CCN(C(=O)Nc2ccc(Cl)cc2C)CC1`: the inhibition is 1.06%.
For the compound `CS(=O)(=O)c1ccc([C@@H](O)[C@@H](CO)NC(=O)C(Cl)Cl)cc1`, the inhibition was 44.5%.
As for `CC1CCN(C(=S)NC2CC3CCC2C3)CC1` (stereo unspecified), the inhibition is 67.5% (active).
`NNc1ccc2c(Cl)cc(Cl)c(O)c2n1`: the inhibition is 99.5% (active).
On to `CCOc1ccccc1NC(=O)Nc1ccc(Nc2cc(OC(C)C)nc(C)n2)cc1`, for which the inhibition was 14.6%.
`O=S(=O)(Nc1cc(Cl)ccc1O)c1cc(Br)ccc1Br`: the inhibition was 105% (active).
Regarding `CCC(C)(C)C1CCc2sc3ncnc(NCCN4CCOCC4)c3c2C1` (stereo unspecified), the inhibition is 85% (active).
As for `CN(C)c1cccc(Nc2nccc3c2cc(-c2ccccc2)n3C)c1`, the figure is 74.6% (active); as for `c1ccc(-c2noc3nc(OCc4ccccn4)ccc23)cc1`, 50.7% (active); as for `O=c1[nH]c2sc3c(c2c2ncnn12)CCCC3`, -17.8%.
Take `O=C(CSc1ncnc2c1nnn2Cc1ccccc1)OCc1ccccc1`: the inhibition was -35.2%.
In the case of `COc1cc(C(=O)NCC(=O)Nc2nc3c(ccc4ccccc43)s2)cc(OC)c1OC` it was 88.5% (active); in that of `Cc1cc(C2=NNC(=NC3CC3)SC2)c(C)n1-c1ccccc1F`, 95.9% (active).
As for `CC(C(=O)NCc1cccs1)S(=O)(=O)c1ccc(C(F)(F)F)cn1` (stereo unspecified), the figure is 14.3%.
For the compound `O=C(O)c1cc(-c2ccccc2F)nc2cc(-c3ccccc3)nn12`, the inhibition is 71.8% (active).
As for `Cc1cc(NC(=O)CNC(c2ccccn2)C(C)C)ccc1Cl` (stereo unspecified), the inhibition was 79.4% (active).
As for `COc1ccc2cc(C(=O)C3CCCN(Cc4cccc(C)n4)C3)ccc2c1` (stereo unspecified), the inhibition was 42.4%.
Take `O=C(Nc1ccc(-c2ccccc2)cc1Cl)C1CC1`: the inhibition was 92.4% (active).
As for `CCCCn1c(O)c(C=Nc2ccccc2C(=O)O)c(C)c(C#N)c1=O`, the inhibition is -10.6%.
As for `O=S(=O)(Nc1ccc(Br)cc1F)c1ccc(Cl)c(C(F)(F)F)c1`, the figure is 88.3% (active); as for `O=C(O)C1C2C=CC(C2)C1C(=O)Nc1nc(-c2ccc(Cl)s2)cs1` (stereo unspecified), 35.5%.
Take `COc1ccc(N2C(=O)C3N=NN(Cc4cc(C)ccc4C)C3C2=O)cc1Cl` (stereo unspecified): the inhibition was -29.4%.
In the case of `Cc1ccc(C2CC2C(=O)NC(C)c2nc(C3CCCC3)no2)s1` (stereo unspecified) it was 29.8%.
On to `Cc1nc(-c2ccc(Cl)cc2)nc(N2CCNCC2)c1C`, for which the inhibition was 79.2% (active).
